Laboratory results: PubChem BioAssay AID1224861 (National Center for Advancing Translational Sciences (NCATS), 2016)
Inconclusive results are not listed. Unmarked numbers belong to inactive results. Active and inactive are the calls of the source. The call rests on the fitted dose curve; in most records, active means well fitted cell-killing curve with a large enough effect; inconclusive means small, poorly fitted or top-dose-only effect, or effect the other way; inactive means flat fitted curve, though single readings scatter.

Assay: Compound cytotoxicity measured by an ATP content assay as a counter-screen for lead compounds in human astrocytes
Conditions: human astrocytes viability, ATP luminescence; series mostly up to 46.1 µM; activity change, negative = cytotoxicity: at the top concentration
Method: National Center for Advancing Translational Sciences [NCATS] Johns Hopkins University School of Medicine Florida State University Assay Overview: Many compounds can cause cytotoxicity at high compound concentrations. […] The compound cytotoxicity may also cause side effects or toxicity in human. Thus, the compound cytotoxicity needs to be measured in each cell type and each compound incubation time - same as these in the compound screening assay. The compound cytotoxicity can be measured by cell viability assays such as the ATP content assay. We use an ATP content assay kit for cell viability measurement. It measures ATP content (level) in human astrocytes using a luminescence readout that is proportional to viable cell numbers. Decrease in the luminescence signal after the compound treatment indicates reduced cell viability and cell death caused by compound treatment.
Assay Protocol Summary: The medium for astrocytes contains AM basal medium (ScienCell, Cat.# 1801), AGS (ScienCell, Cat.# 1801), 10% FBS, and 1% Pen/Strep. The ATP content assay kit (PerkinElmer, Cat.# 6016731) was used to determine cell viability. The reagent was reconstituted and prepared as described by the manufacturer. Cells were seeded in 384- or 1536-well assay plates and cultured at 37 C with 5% CO2 for 16 to 20 hours. The typical cell seeding density in the 1536-well plate assay is 350 cells/well in 3 ul medium for astrocytes in the tissue cultured treated/PDL coated plates. Compounds were added to cells and incubated for a specific time such as 6, 24, or 72 hours before addition of the reagent mixture of the ATP content assay kit at 1:1 ratio. After incubation at room temperature for 10 minutes, the luminescence intensity in assay plates was measured using a ViewLux plate reader (PerkinElmer). […] The percentage inhibitions of the decreased cell viability by small molecules were then calculated that indicate compound cytotoxicity.

Point of comparison: `CC(C)[N+](C)(CCC(C(N)=O)(c1ccccc1)c1ccccc1)C(C)C`, “activity change, negative = cytotoxicity” value 5.53%. Against it:
- O=C1C=CC[C@@H]2[C@H]3CCCN4CCC[C@@H](CN12)[C@@H]34 — higher, 11%
- CC[n+]1c(-c2ccccc2)c2cc(N)ccc2c2ccc(N)cc21 — higher, 14.2%
- CN1CC[C@@]2(C)c3cc(OC(=O)Nc4ccccc4)ccc3N(C)[C@@H]12 — higher, 10.3%
- COc1cccc2c1C(=O)c1c(O)c3c(c(O)c1C2=O)C[C@@](O)(C(=O)CO)CC3OC1CC(N2CCOC(OC)C2)C(O)C(C)O1 (some centres undefined) — lower, -2.9%
- COP(=S)(OC)SCN1C(=O)c2ccccc2C1=O — lower, -1.28%
- COC1(CS(=O)c2ccccc2)CCN(CCc2c[nH]c3ccc(F)cc23)CC1 (centres undefined) — higher, 6.46%
- CC(O)CN1CCN(CC(=O)[O-])CCN(CC(=O)[O-])CCN(CC(=O)[O-])CC1.[Gd+3] (centres undefined) — higher, 13.1%
- CC(C)N[C@@H]1CCn2c(=O)[nH]c3cccc(c32)[C@@H]1O — higher, 14.5%
- Oc1ccc([C@H]2CNCc3c2ccc(O)c3O)cc1O — higher, 10%
- O=C1CCC[C@@H]2[C@H]3CCCN4CCC[C@@H](CN12)[C@@H]34 — higher, 13.7%

With `O=c1c2ccccc2[se]n1-c1ccccc1` the Potency was 9.75 µM (active).
For `Cc1ccc([N+](=O)[O-])[c]2c1[O][Hg]2`, the Potency was 3.08 µM (active).
With `O=C(Nc1ccc(Br)cc1)c1cc(Br)cc(Br)c1O` the Potency was 15.5 µM (active).
